An excerpt weighted towards active compounds, which were near 4.8% of everything screened.
PfHsp90 yeast 2 = growth inhibition of yeast expressing Plasmodium Hsp90; S. cerevisiae expressing PfHsp90, BacTiter-Glo ATP, 48 h; yeast lacking PDR1 and PDR3 efflux regulators; inhibition, % at 9.4 µM; 310,000 tested, 0.32% active;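 active = every replicate shows inhibition above about 80%, whatever the replicate mean, limit read from the data; inconclusive = mean inhibition reaches the set limit but some replicate falls short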;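 note: 0% = DMSO neutral controls and 100% = 20 µM radicicol positive controls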
NALP1 inh = blocks the NALP1 inflammasome reconstituted in yeast. S. cerevisiae NALP1/ASC/caspase-1 growth, X-gal OD620, 72 h. inhibition, % at 10 µM. 280,000 tested, 0.61% active. AID 2071; in the data active = inhibition mostly above about 24%, no sharp cut-off; inactive = mostly below about 32%
tim23-1 inh = tim23-1 yeast growth inhibition | inhibition, % at 20 µM | S. cerevisiae tim23-1 growth, BacTiter-Glo luminescence, 24 h | 330,000 tested, 1.3% active | AID 463212;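 active = growth inhibition of the mutant yeast at or above 50%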;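 note: temperature-sensitive mutant grown at 25 °C; plate controls were DMSO-treated mutant yeast for no effect and medium wells lacking yeast for full effect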
SKKanGAS inh = inhibitors of SKKanGAS S. pyogenes growth in kanamycin (SK-promoter or general growth effect); BacTiter-Glo, 6 h; inhibition, % at 7.5 µM; 300,000 tested, 1.3% active; AID 1662;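 active = mean replicate score, as percent of positive control median, at least 50; inconclusive = mean below 50 but one replicate at or above 50; inactive = mean and every replicate below 50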;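 note: strain carries kanamycin resistance gene driven by streptokinase promoter and grows in 40 µg/ml kanamycin; loss of luminescence reflects streptokinase promoter inhibition or plain growth inhibition; 0% = median of DMSO wells and 100% = positive control at its reference dose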
tim10-1 inh = inhibits growth of tim10-1 mutant yeast; inhibition, % at 20 µM; S. cerevisiae tim10-1 ts strain growth, BacTiter-Glo, 24 h; AID 463190; 330,000 tested, 2.2% active;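 active = inhibition of at least 40%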;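 note: mutant grown at 25 °C; 0% = DMSO wells with yeast and 100% = wells holding no yeast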
TIM10 inh = TIM10 yeast growth inhibition; 330,000 tested, 1.4% active; AID 463195; inhibition, % at 10 µM; S. cerevisiae TIM10 strain growth, BacTiter-Glo luminescence, 24 h;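 active = inhibition of 40% or more at the single tested concentration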;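 note: wild-type TIM10 isogenic control strain grown at permissive 25 °C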
tim10-1 confirm = tim10-1 yeast growth inhibition, confirmed | shares compounds with tim10-1 inh | S. cerevisiae tim10-1 ts strain growth, BacTiter-Glo, 24 h | inhibition, % at 20 µM | 7,400 tested, 56% active;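 active = inhibition of yeast growth at or above a set limit in either of two repeat tests at 20 µM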;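 note: tim10-1 mutant grown at permissive 25 °C to find synthetic lethal compounds; 0% = DMSO yeast wells and 100% = medium wells without yeast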
Numbers without * were called inactive; ? = inconclusive; nt = not tested or not shown.

SMILES | PfHsp90 yeast 2 | NALP1 inh | tim23-1 inh | SKKanGAS inh | tim10-1 inh | TIM10 inh | tim10-1 confirm
CCS(=O)(=O)N1Cc2ccccc2CC1C(=O)NCC12CC3CC(CC(C3)C1)C2 (stereo not given) | -23.2 | -15.0 | 34.7 | 8.3 | 40.4* | 25.6 | 29.0
Cc1ccccc1OCC(=O)NCC(=O)N/N=C/c1ccc(Br)o1 | -11.0 | 32.1 | 14.6 | -14.3 | 12.3 | 14.4 | nt
COc1ccc(C(=O)CC(=O)C(=O)NCCc2cccc(C)c2)cc1 | 7.5 | -14.6 | 6.9 | -4.5 | 29.8 | -4.1 | nt
CC1(C)Cc2c(ccc3ccccc23)/C(=C/C(=O)N2CCCCC2)N1 | 3.5 | -7.4 | 46.9 | 4.1 | 45.1* | 29.5 | 32.0*
CCn1c(SCc2c(F)cccc2Cl)nnc1-c1ccco1 | 2.2 | 9.3 | 43.2 | 6.2 | 49.0* | 13.1 | 41.1*
CCc1nn(CCCC(=O)N2CCN(c3cccc(C)c3C)CC2)c(=O)c2cc3occc3n12 | -3.3 | 14.5 | 38.3 | 16.0 | 54.0* | 27.4 | 20.6
O=C(C1=NN[C@@H]2C(=O)N(c3ccccc3C(F)(F)F)C(=O)[C@H]12)c1ccc2ccccc2n1 | -2.8 | 26.7 | 17.2 | -0.4 | 11.8 | 4.6 | nt
O=C(O)C1CC=CCC1C(=O)NCc1cn2ccccc2n1 (stereo not given) | -15.9 | nt | 9.0 | -0.3 | 1.0 | -2.0 | nt
Cc1ccc(-c2cc(-c3ccccc3)c(C#N)c(N)n2)o1 | 46.8 | 30.8 | 19.1 | 10.1 | 50.0* | 6.3 | 26.9
CCOC(=O)n1c(=O)n(Cc2ccccc2Cl)c2ccccc21 | -15.9 | -1.5 | 48.3 | 2.1 | 42.7* | 20.3 | 33.3*
O=C(c1ccc(S(=O)(=O)Cc2cc(F)ccc2F)c([N+](=O)[O-])c1)N1CCCCC1 | -3.5 | 5.5 | 44.0 | -4.2 | 43.5* | 19.7 | 28.8*
CCC1CCCCN1C(=O)CSc1nnc(CNC(=O)COc2ccc(Cl)cc2)o1 (stereo not given) | 22.7 | -4.6 | 26.1 | -4.1 | 40.2* | 23.8 | 19.9
Cn1ncc2c(Nc3cccc(Cl)c3)nc(Nc3cccc(Cl)c3)nc21 | 107.6* | 38.7 | 42.6 | 100.0* | 54.0* | 17.6 | 45.3*
CNc1ccccc1C(C)(C)c1cc(-c2cccc([N+](=O)[O-])c2)no1 | 0.7 | -6.6 | 26.8 | 19.0 | 42.6* | 37.1 | 33.4*
Cc1ccc(NS(=O)(=O)c2ccc(NC(=O)c3ccccc3C(=O)O)cc2)c(C)c1 | -7.7 | nt | 22.6 | -6.8 | 18.3 | 5.7 | nt
CNC(=O)c1cnn(-c2nc(-c3ccc(OC)cc3)cs2)c1C(F)(F)F | 15.3 | 25.0 | -6.3 | 6.5 | 1.7 | 3.7 | nt
O=C(NC(=S)Nc1ccccc1[N+](=O)[O-])c1cncc(Br)c1 | -31.6 | -2.6 | 44.8 | 8.1 | 40.0 | 17.3 | 13.6
CCC(=O)Nc1nnc(S(=O)(=O)N2CCc3ccccc32)s1 | -13.3 | -1.3 | 6.6 | 5.9 | 48.6* | 1.2 | 5.7
Cc1cc(N2CCOCC2)nc2ccc(NC(=S)NCCC(C)C)cc12 | 16.1 | -1.0 | 27.1 | -0.8 | 43.7* | 12.4 | 28.5*
N#CCc1ccc(NC(=O)Cn2c(=O)oc3ccccc32)cc1 | 5.4 | 12.7 | 12.6 | -3.7 | 1.2 | 0.2 | nt
O=C(Cc1ccsc1)Nc1cc(F)ccc1F | 21.1 | 6.2 | 10.2 | 1.6 | 5.1 | -12.7 | nt
O=C(NCCNC(=O)c1cc(OCC(F)(F)F)ccc1OCC(F)(F)F)Nc1cccc(C(F)(F)F)c1 | nt | 6.6 | 10.3 | 2.2 | 27.1 | 9.4 | nt
CCCn1c2ccc(C)cc2c2n[nH]c(=S)nc21 | -9.6 | -11.4 | 47.9 | -2.9 | 45.5* | 16.8 | -1.0
COc1cc2c(cc1NC(=O)Nc1ccc(C)cc1)oc1ccccc12 | 36.0 | -5.8 | 12.8 | 3.2 | 43.0* | 29.9 | 41.4*
O=[N+]([O-])c1nn(-c2ccc3c(c2)OCCO3)n(O)c1=NCCCO | -21.2 | 4.8 | 3.9 | 25.6 | 15.6 | 7.9 | nt
SMILES | PfHsp90 yeast 2 | NALP1 inh | tim23-1 inh | SKKanGAS inh | tim10-1 inh | TIM10 inh | tim10-1 confirm
CC(Cl)C(=O)NC(=O)NC12CC3CC(CC(C3)C1)C2 (stereo not given) | 1.7 | 17.6 | 44.9 | 6.5 | 42.1* | 29.0 | 26.4
NC(=O)N/N=C/c1ccc(-c2cccc(C(F)(F)F)c2)o1 | 16.2 | -1.8 | 2.4 | -24.9 | 1.3 | 19.2 | nt
Cc1sc(C(C2C(=O)CC(C)(C)CC2=O)C2C(=O)CC(C)(C)CC2=O)cc1[N+](=O)[O-] | 7.6 | -1.0 | 47.4 | 5.1 | 43.8* | 37.4 | 41.2*
COc1ccc(Nc2ncnc3scc(-c4ccc(OC)cc4)c23)cc1 | -6.4 | 20.0 | 39.9 | 50.0* | 48.6* | 39.1 | 35.9*
Oc1ccc(/C=N/Nc2ncc(Cl)cc2Cl)cc1 | -14.3 | -1.7 | 25.5 | -2.9 | 45.2* | 22.4 | 10.7
CC(=O)c1cccc(NC(=S)NC(=O)c2cncc(Br)c2)c1 | -14.4 | 8.8 | 36.4 | 4.8 | 34.3 | 15.4 | nt
O/N=C(/c1ccc(Cl)cc1)C1CC1c1ccccc1 (stereo not given) | -9.8 | 3.1 | 39.4 | 21.9 | 50.6* | 34.8 | 26.6
N#Cc1ccc(Cn2ccnc2C(=O)Nc2ccccc2)cc1 | -5.1 | -5.6 | 1.9 | -1.3 | 57.0* | 25.7 | 27.0
Cc1ccc(C(C)C)cc1C(=O)CC1(O)C(=O)N(C)c2ccccc21 (stereo not given) | -0.6 | 5.0 | 1.1 | 3.1 | 41.6* | 32.5 | 32.5*
O=C(NCCc1ccc(Cl)cc1)c1ccc(S(=O)(=O)N2CCCC2)cc1 | 1.8 | nt | 23.9 | -10.9 | 47.8* | 33.0 | 44.9*
CN(C)CCCNC(=O)c1cc(Br)ccc1Cl | -2.1 | 9.5 | 2.8 | -3.5 | 3.5 | -0.7 | nt
CCOc1cc(/C=C2\N=C(SC)SC2=O)cc([N+](=O)[O-])c1OC(C)=O | 26.3 | -8.6 | 45.9 | 8.4 | 41.8* | 15.4 | 25.6
O=C(O)c1ccc(N=N/C(=N\Nc2ccc(C(=O)O)cc2)c2ccccc2)cc1 | 12.0 | nt | 24.7 | 22.3 | 5.1 | 10.2 | nt
O=C(Nc1ccc(C(F)(F)F)cc1)C1CCN(c2cnccn2)CC1 | 23.0 | 17.5 | 28.3 | -1.6 | 41.4* | 10.3 | 2.1
COc1ccc(/C=C/c2c([N+](=O)[O-])c(=O)n(C)c(=O)n2C)cc1O | -10.5 | 21.9 | 7.0 | 9.1 | 27.9 | -7.1 | nt
O=C(c1ccccc1Br)N1N=C(c2ccccc2)CC1c1ccccc1F (stereo not given) | -26.7 | 20.5 | 46.3 | 19.4 | 50.5* | 29.3 | 48.0*
CC12CCC(=O)N1C(C(=O)Nc1nc3c(F)cc(F)cc3s1)CS2 (stereo not given) | 2.2 | -7.3 | 29.5 | 7.3 | 31.5 | -0.3 | nt
COCCCNC(=O)c1ccccc1N(Cc1ccccc1)S(=O)(=O)c1ccc(OC)cc1 | -4.7 | 7.9 | 26.3 | 9.3 | 23.3 | 2.1 | nt
CC1CCCN(C(=O)c2ccc(-c3ccccc3Cl)o2)C1 (stereo not given) | -0.1 | nt | 29.1 | 12.1 | 32.6 | -7.6 | nt
Oc1ccccc1/C=N/Nc1nccnc1Cl | nt | -16.8 | 28.4 | 18.6 | 54.7* | 28.2 | 19.5

Screens as filed in PubChem BioAssay.
